Screening results from PubChem.
p53ts 39C kill: qHTS Screen for Compounds that Selectively Target Cancer Cells with p53 Mutations: Cytotoxicity of p53ts Cells at the Nonpermissive Temperature. H1299-p53A138V viability at 39C, ATP luminescence, 24 h. Potency, µM (doses to about 46.1 µM), actives largely listed as cytotoxic. actives 1.5% (n = 130,000). AID 902, 2007; note: nearly all actives have a fitted effect of over 55% in size
Peg3 imprint: qHTS Assay for Compounds that Induce Erasure of Genomic Imprints | mouse ES Peg3-LacZ reporter, beta-gal luminescence, 40 h | Potency, µM (titrated, usually from 60.7 µM), usual class: activators | actives 0.02% (n = 110,000)
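Each well holds 300 Peg3LacZ-Neo (maternal) female ES cells incubated 40 h at 37C, 5% CO2. LacZ is measured by BetaGlo luminescence, with AC50 and maximum efficacy derived from dose-response curves.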
p53ts 32C tox: qHTS Screen for Compounds that Selectively Target Cancer Cells with p53 Mutations: Cytotoxicity of p53ts Cells at the Permissive Temperature; H1299-p53A138V at 32C, ATP luminescence viability, 24 h; Potency, µM (top dose mostly 46.1 µM), actives largely listed as cytotoxic; actives 0.93% (n = 130,000); AID 924, 2007; note: nearly all actives have a fitted effect of over 55% in size
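Cells: H1299 p53ts (A138V), 600/well, pre-incubated 16–30 h at 37C. Cpd up to 46 uM, 24 h, 32C. Readout: ATPlite luminescence, 20 min RT. Normalization: DMSO vs tamoxifen 100 uM. AC50 by Hill equation.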
IkB signaling: IkB Signaling. ABC-DLBCL IkBa-CBG/CBR dual luciferase ratio, 4 h; response scale: scaled: untreated 0%, proteasome inhibitor 100%. Potency, µM (doses to about 57.1 µM). actives 0.04% (n = 110,000); active = well fitted curve in the direction sought with a large enough effect in the signal ratio, not every such curve was filed as active; inconclusive = small, poorly fitted or top-dose-only effect, or a change in a side signal; the % refers to the signal ratio;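 note: the direction sought is a rising ratio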
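Luminescence ratio of IκBα-fused green versus native red beetle luciferase in OCI-Ly3 cells, 4 h post-doxycycline with compound; red signal alone, scaled from basal (0%) to zero light (-100%), flagged nonspecific or cytotoxic effects.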
Each line names hits and unclear results; the compound was inactive in the other large screens. An excerpt weighted towards active compounds, which were near 1.8% of everything screened. Unless noted, calls come from the whole dose curve; as a rule, active = well fitted curve in the direction sought with a large enough effect; inconclusive = small, poorly fitted or top-dose-only effect, or another doubt; inactive = no such curve, though single readings can be large; an effect the other way counts as inactive or inconclusive.

Cc1nn(-c2ccccc2)c2nc(C3CC3)cc(C(=O)Nc3cccc(F)c3)c12	IkB signaling inconclusive
Cc1ccc(OC(=O)c2cc(-c3ccc4c(c3)OCCO4)on2)c(C)c1	p53ts 39C kill 12.6µM, p53ts 32C tox 20µM
Cc1ccc(-c2csc3ncnc(Sc4nnc(CN5CCCCCC5=O)o4)c23)cc1	p53ts 39C kill inconclusive, p53ts 32C tox 25µM, IkB signaling inconclusive
N=C1S/C(=C\c2ccc(-c3cccc(Cl)c3)o2)C(=O)N1c1nccs1	none (no result: Peg3 imprint, p53ts 32C tox, IkB signaling)
CCc1ccc(-c2nc(CN3CCCC(C(=O)N4CCN(c5cc(Cl)ccc5C)CC4)C3)c(C)o2)cc1 (stereo not drawn)	p53ts 39C kill inconclusive, p53ts 32C tox 13µM, IkB signaling inconclusive
CCOc1cc(CNCCSc2nnnn2C)ccc1OCc1ccc(Cl)cc1Cl	p53ts 39C kill 13µM, p53ts 32C tox 35µM, IkB signaling inconclusive
COC(=O)c1ccc2c(=O)n(CCCCCC(=O)NCCc3ccccc3)c(=O)[nH]c2c1	none
CCc1ccc(NS(=O)(=O)c2cc(-c3cnc(C4CC4)o3)ccc2C)cc1	p53ts 39C kill 20µM
CC1N/C(=C\C(=O)c2ccccc2)N(O)C1(C)C (stereo not drawn)	p53ts 39C kill 12.6µM, p53ts 32C tox 10µM
CC(C)=CC(=O)Nc1ccc2c(c1)OCO2	p53ts 39C kill inconclusive, p53ts 32C tox 10µM
O=C(Nc1ccc(N2CCCC2)cc1)c1ccccc1F	p53ts 32C tox inconclusive (no result: Peg3 imprint, IkB signaling)
Cc1cccc(NS(=O)(=O)c2cc(C(=O)O)ccc2Cl)c1	none (no result: Peg3 imprint, IkB signaling)
COc1ccc2nc(-c3cccc(N)c3)[nH]c2c1	p53ts 39C kill 15.8µM, p53ts 32C tox 7.94µM (no result: Peg3 imprint, IkB signaling)
Cc1cccc(-n2ncc3c(NC4CCCC4)ncnc32)c1	p53ts 39C kill 7.94µM, p53ts 32C tox 12.6µM, IkB signaling inconclusive
CCc1ccc(CNCc2c(C(=O)O)n(Cc3ccc(C)cc3)c3cc(C)ccc23)cc1	none
CCn1c(CN2CCCCCC2=O)nnc1SCc1cnc(-c2ccccc2)s1	none
CC1=CC(=O)CC(C)(C)[C@@]1(O)/C=C\C(C)=C\C(=O)O	none (no result: p53ts 39C kill, Peg3 imprint, p53ts 32C tox)
CCOC(=O)c1ccc(NC(=O)C(CC)Sc2nncn3c2cc2oc(C)cc23)cc1 (stereo not drawn)	IkB signaling inconclusive
O=C1c2ccc(O)c(O)c2C(=O)c2c(O)ccc(O)c21	p53ts 39C kill 5.01µM, p53ts 32C tox inconclusive (no result: IkB signaling)
Cc1nnc(SCC(=O)NCc2ccccc2F)c2nn(-c3ccc(Cl)cc3)c(C)c12	none
CCN(Cc1ccccc1)C(=O)c1cc2ccc3cccnc3c2[nH]1	p53ts 39C kill 32µM, p53ts 32C tox inconclusive, IkB signaling inconclusive
CCCCCSc1nc2sc3c(c2c(=O)n1-c1ccccc1)CCN(C(C)=O)C3	p53ts 39C kill 12.6µM, p53ts 32C tox inconclusive, IkB signaling inconclusive
COc1cccc(NS(=O)(=O)c2ccc3c(c2)n(C)c(=O)c(=O)n3C)c1	none
Cc1cccc(/N=C/c2c(O)[nH]c3ccccc23)n1	p53ts 39C kill inconclusive, p53ts 32C tox inconclusive
CCCCn1c(/C=N/Nc2nc3ccccc3[nH]2)nc2ccccc21	none (no result: Peg3 imprint, p53ts 32C tox, IkB signaling)
Nc1ccc2nc(-c3ccc(O)cc3)sc2c1	p53ts 39C kill 0.631µM, p53ts 32C tox 0.631µM, IkB signaling inconclusive
O=C(N/N=C/c1ccco1)c1cc(-c2ccccc2)n[nH]1	none (no result: Peg3 imprint, IkB signaling)
COc1cccc(CNC(=O)CSc2nnc(C)c3c(C)n(-c4ccccc4)nc23)c1OC	p53ts 39C kill 25µM, IkB signaling inconclusive
CCN(CC)C(C)CN1c2ccccc2Sc2ccccc21 (stereo not drawn)	p53ts 39C kill 25µM (no result: IkB signaling)
C[C@@]12C[C@H](O)C3[C@H](CCC4=CC(=O)CC[C@]43C)[C@H]1CC[C@@H]2c1csc(-c2ccccc2)n1 (stereo partly drawn)	none (no result: p53ts 39C kill, p53ts 32C tox, IkB signaling)
Cc1cc(C)n2nc(CNC(=O)c3c(F)cccc3F)nc2n1	none
O=C(NCCc1cccs1)c1ccc(Cn2c(SCc3ccc(F)cc3)nc3cccnc32)cc1	p53ts 39C kill 15.8µM, p53ts 32C tox 12.6µM, IkB signaling inconclusive
CC[C@H](C)[C@@H]1O[C@]2(CC[C@@H]1C)C[C@H]1C[C@H](CC=C(C)[C@@H](O[C@@H]3C[C@H](OC)[C@H](O[C@@H]4C[C@H](OC)[C@H](O)[C@H](C)O4)[C@H](C)O3)[C@@H](C)C=CC=C3CO[C@@H]4[C@@H](O)C(C)=C[C@@H](C(=O)O1)[C@]34O)O2	p53ts 39C kill 13µM, p53ts 32C tox inconclusive
CCSc1ncc(Cl)c(C(=O)Nc2ccc(S(=O)(=O)N(C)c3ccccc3)cc2)n1	none
Cc1ccc(NC(=O)NCC2CCN(Cc3cccc(Cl)c3)CC2)cc1Cl	p53ts 39C kill 15.8µM, IkB signaling inconclusive
COc1cc(C(=O)N(Cc2cccnc2)c2nc3cc(C)c(C)cc3s2)cc(OC)c1OC	none
COc1ccc(/C=C2\SC(=N)N(c3nccs3)C2=O)cc1OC	p53ts 39C kill 14.1µM, p53ts 32C tox inconclusive (no result: Peg3 imprint, IkB signaling)
O=C(NC1=NCCS1)c1cc2ccccc2o1	p53ts 39C kill 5µM, p53ts 32C tox 5µM, IkB signaling inconclusive
Cc1ccc(NS(=O)(=O)c2ccc3nc(-c4ccccc4)[nH]c3c2)cc1Cl	p53ts 39C kill 12.6µM, p53ts 32C tox inconclusive, IkB signaling inconclusive
Cc1cccc(N2CCN(c3ncnc4onc(C)c34)CC2C)c1 (stereo not drawn)	p53ts 39C kill 20µM, p53ts 32C tox inconclusive, IkB signaling inconclusive
COc1cc(/C=N/NC(=O)c2cc(-c3ccccc3)n[nH]2)ccc1O	none (no result: Peg3 imprint, IkB signaling)
Cn1nnnc1SCCNCc1ccccc1OCc1ccc(Cl)cc1Cl	p53ts 39C kill inconclusive, IkB signaling inconclusive
